BAZ2B inh: BAZ2B (human) inhibition; AlphaScreen BAZ2B-H3K14Ac peptide displacement; Potency, µM (titrated, usually from 114 µM), hits mostly inhibitors; actives 4.4% (n = 360,000); note: nearly all actives have a fitted effect of over 60% in size
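Inhibition is scored as reduced AlphaScreen emission. The BAZ2B/b-H3(5-23)K14Ac complex (50 nM each) in PBS pH 7.4, 0.01% Tween-20 meets compound (up to 110 uM) for 30 min at RT before bead addition.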
Sfp inh: blocks B. subtilis Sfp PPTase activity; Q9F4F7; Biochemical Sfp PPTase activity, qHTS; Potency, µM, most hits filed as inhibitors; actives 3.5% (n = 310,000); AID 1490;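 note: the enzyme is Sfp with the accession as filed and its product quenches rhodamine fluorescence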
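With Hepes-Na pH 7.6 buffer containing 10 mM MgCl2, Sfp (15 nM) modified BHQ-2-YbbR (12.5 uM) using rhodamine-CoA (5 uM). Two reads 30 minutes apart at 525/598 nm yielded each well's rate.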
JMJD2A Tudor: blocks the human JMJD2A Tudor domain | O75164 | AlphaScreen JMJD2A-Tudor / H3K4me3 peptide binding | Potency, µM (series often up to 114 µM), hits mostly inhibitors | actives 4.4% (n = 390,000) | AID 504339; note: nearly all actives have a fitted effect of over 50% in size
HP1b binding inh: blocks HP1-beta chromodomain binding to methylated histone tails | P83916 | Potency, µM (series often up to 114 µM), actives largely listed as inhibitors | actives 0.56% (n = 390,000) | AlphaScreen HP1-beta / biotin-H3K9me3 peptide binding; note: nearly all actives have a fitted effect of over 70% in size
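AlphaScreen: HP1-beta (50 nM) preformed 30 min with biotin-H3(1-18)K9me3 peptide (50 nM) in PBS pH 7.4, 0.01% Tween-20. Compound added for 30 min at RT, then streptavidin donor/nickel chelate acceptor beads (10 ug/mL) for 30 min.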
G9a inh: inhibitors of human histone lysine methyltransferase G9a. Q96KQ7. G9a H3K9 monomethylation, AlphaScreen, 2 h. Potency, µM (doses to about 102 µM), hits mostly inhibitors. actives 8.8% (n = 350,000). AID 504332; note: nearly all actives have a fitted effect of over 75% in size
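AlphaScreen detection with an anti-monomethyl H3K9 antibody quantified product after a 2 h room-temperature reaction containing 500 nM biotinylated H3K9 peptide, 20 µM SAM and 20 nM enzyme, which had been preincubated 15 min with compound.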
Hits are given with their value; i = inactive; ? = inconclusive; nt = no result shown; ! = repeats disagree; [ ] = remark or other dose. Most compounds without a hit are left out; they make up all but 12% or so of the library. Calls come from the whole dose curve; as a rule, active = well fitted curve in the direction sought with a large enough effect; inconclusive = small, poorly fitted or top-dose-only effect, or another doubt; inactive = no such curve, though single readings can be large; an effect the other way counts as inactive or inconclusive.

SMILES	BAZ2B inh	Sfp inh	JMJD2A Tudor	HP1b binding inh	G9a inh
O=C1C=C(C2CCCCC2)C(=O)c2ccccc21	nt	nt	39.8µM	?	nt
O=C(CCN1C(=O)S/C(=C\c2ccc(F)cc2)C1=O)Nc1ccc(C(=O)O)c(O)c1	?	i	i	i	?
Cc1nc2cnc(Oc3ccccc3)nc2n(C)c1=O	nt	i	nt	nt	i[0.501 µM]
CC(C)n1cnc2cc(NCc3ccccc3O)ccc21	?	i	i	i	nt
Cc1cccc(C)c1NC(=O)Cn1nnc(C(=O)NCc2ccc(F)cc2)c1N	i	nt	i	i	i
COc1ccccc1NC(=S)NCCSc1ccc(Cl)cc1	i	i	i	i	i
Cc1cc(C)c2c(=O)cc(C(=O)Nc3sc4c(c3C(=O)NCc3cccnc3)CCCC4)oc2c1	i	nt	i	i	i
O=S(=O)(NCC(c1ccc2c(c1)OCO2)N1CCOCC1)c1ccc(Br)cc1 (configuration not stated)	i	nt	i	i	i
CCN1CCN(CCNC(=O)c2ccc(/C=C3/Sc4ccccc4N(Cc4ccccc4C)C3=O)cc2)CC1	?	40µM	i[11.4 µM]	i	?
Cc1ccc(/C=C/C(=O)Oc2ccc(C#N)cc2)o1	i	i	nt	nt	?
O=c1n(-c2ccccc2)c(=O)n2n1CC[C@H]1/C(=N\OC[C@@H](O)COCc3ccco3)[C@H]3O[C@@H]3[C@@H](O)[C@@H]12	nt	i	nt	nt	nt
CC(=O)/C=C/c1ccc(C)o1	i	40µM	i	i	?
CCS(=O)c1scc(-c2ccc(Cl)cc2)c1C#N (configuration not stated)	i	i	i	i	50.1µM
Cc1cc(-c2cccc([N+](=O)[O-])c2)nc2ccccc12	i	i	i	i	13µM
CCOc1ccccc1N1CCN(Cc2ccc(Br)s2)CC1	?	?	3.16µM	?	?
CCCn1nnnc1NCc1ccc(N(CC)CC)cc1	?	i	i	i	15.8µM
Cc1[nH]n(-c2ccccc2)c(=O)c1N=Nc1ccccc1C(=O)O	?	i	?	i	?
Cc1[nH]c2ccccc2c1C(C[N+](=O)[O-])c1ccco1 (configuration not stated)	?	i	?	i	50µM
O=[N+]([O-])c1ccc(-c2cn(-c3ccc(Cl)cc3)c(=S)[nH]2)cc1	i	i	i	i	?
COc1cc(OC)c(-n2cc(-c3ccc(OC)c(OC)c3)[nH]c2=S)cc1Cl	i	i	?	i	32µM
COc1cc(O)c(C(C)=O)c(CC(=O)O)c1	40µM	89µM	32µM	?	?
CC1CCN(S(=O)(=O)c2cc(C(=O)NCCc3ccccc3)n(C)c2)CC1	i	nt	i	i	i
C[N+]1(CC(=O)OCCCC2CCCCC2)CCCC1	i	i	?	?	56µM
COc1ccc(S(=O)(=O)N2CCN(C(=O)CN3C(=O)NC4(CCCC4)C3=O)CC2)cc1	i	i	i	i	nt
O=C(Oc1cccc2cccnc12)c1cccc(N2C(=O)C3C4CCC(C4)C3C2=O)c1 (configuration not stated)	10µM	44.7µM	70.8µM	i	0.794µM
SMILES	BAZ2B inh	Sfp inh	JMJD2A Tudor	HP1b binding inh	G9a inh
CN(c1ccc(OCC(=O)OCC(=O)Nc2ccccc2)cc1)S(=O)(=O)c1cccs1	i	i	i	i	i
Cc1cccc(C(=O)NC(=S)NNC(=O)c2ccc(Cl)cc2)c1	i	i	i	i	39.8µM
Cc1ccc(C(=O)Nc2ccc(N3CCN(S(C)(=O)=O)CC3)cc2)cc1C	i	i	i	i	i
CCOc1ccc(CCNC(=O)c2sc3nc4n(c(=O)c3c2C)CCC4)cc1OCC	i	i	i	i	i[12.7 µM]
CCN(CC)C(=O)c1sc2nc(-c3cccs3)cc(-c3ccc(Cl)cc3)c2c1N	i	79µM	i	i	i
CC1(C(=O)O)CCC(C(=O)N2CCCCC2)C1(C)C (configuration not stated)	i	i	i	i	i
Nc1nnc(Cc2c[nH]c3ccccc23)s1	i	i	i	i	45µM
Cc1ccc(S(=O)(=O)c2ccc(NN)cc2)cc1	i	i	i	i	8.9µM
CC1CCN(C(=O)Cn2c3ccc(F)cc3c3nc4n(c(=O)c32)CCCS4)CC1	i	i	i	i	?
O=C(NCc1ccccc1)c1cccn1-c1nnc(N2CCCC2)s1	i	nt	i	i	i
C#CCOCCOCCOCCNc1nc(N2CCOCC2)nc(N2CCN(C(=O)[C@H](CCCCN)n3cc([C@@H](N)CO)nn3)CC2)n1	50µM	i	79µM	i	i[12.7 µM]
Oc1ccccc1CNCCCN1CCOCC1	?	i	4.5µM	i	8.9µM
NC(=O)C1CCN(Cc2cccc(OCc3ccccc3)c2)CC1	?	i	2.5µM	?	nt
CCOC(=O)N1CCN(c2c(F)cc3[nH]c(=S)[nH]c3c2Br)CC1	i	?	i	i	?
COc1cc(NC(=O)c2ccccc2-c2ccccc2)cc(OC)c1OC	i	i	nt	nt	nt
O=S(=O)(Cc1ccccc1)N1CCN(c2ncccn2)CC1	i	i	i	i	i
Cc1cccc(C)c1-n1ncc(C(=O)NC2CCCC2)c1C1CCN(C(=O)OC(C)(C)C)CC1	i	nt	i	i	i
COc1cccc(C2c3[nH]c4ccccc4c3CCN2Cc2cccn2-c2ncccn2)c1 (configuration not stated)	?	i	?	?	40µM
C/C(=N/NC(=O)CNC(=O)c1ccccn1)c1cccc([N+](=O)[O-])c1	?	i	i	i	18µM
CN(CC(=O)Nc1cccc(F)c1)C(=O)c1cccnc1Sc1ccccc1Cl	i	nt	i	i	i
CCn1nc(C(=O)Nc2nc(-c3ccccn3)cs2)c2ccccc2c1=O	i	nt	i	i	i[12.7 µM]
CCOC(=O)C1=C(C)NC(SCC(=O)O)=C(C#N)C1c1ccco1 (configuration not stated)	i	i	?	i	?
S=c1[nH]nc(COc2ccc(Cl)cc2Cl)n1-c1ccccc1	i	i	i	i	10µM
CCCCC(CC)C(=O)Nc1ccc(C)c(O)c1 (configuration not stated)	i	i	50.1µM	i	nt
Cc1sc(NC(=O)CCC(=O)O)c(C(N)=O)c1-c1ccccc1	i	35µM	?	?	10µM
CCCc1cc2c(-c3ccccc3)cc(=O)oc2cc1OCc1ccc(C(=O)O)o1	?	i	i[11.4 µM]	?	44.7µM

Bioassay records as filed in PubChem BioAssay.
